Experimental data as given in PubChem BioAssay (Tox21).
Records with an inconclusive call do not appear. Activity calls are given as the source filed them. Unless noted, the call rests on the fitted dose curve; in most records, active means well fitted curve in the direction sought with a large enough effect in the repeat runs; inconclusive means weak or mixed curves; inactive means no such curve, though single readings can be large; an effect the other way counts as inactive or inconclusive.

Tests used:
[1] = qHTS assay to identify small molecule antagonists of the androgen receptor (AR) signaling pathway using the MDA cell line in the presence of 0.5 nM R1881 - cell viability counter screen (AID 1259242); further: nearly all actives have a fitted effect of over 45% in size
How it was run: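 Fluorescence from CellTiter-Fluor, which reports protease activity of live cells, was read 30 min after reagent addition to MDA-kb2 cells that had been incubated 16 hr with compound and 0.5 nM R1881.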

[2] = qHTS assay to identify small molecule phospholipidosis (PLD) inducers (AID 1259344; active means well fitted curve in the direction sought with a large enough effect; an effect the other way counts as inactive or inconclusive)
How it was run: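 Phospholipidosis is scored by imaging LipidTOX-stained pits in HepG2 cells exposed to compound for 24 h at 37 C; pit counts and integrated intensities per well and per cell serve as outputs.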

[3] = qHTS assay to identify small molecule HDAC inhibitors (AID 1259364); further: top concentration of the series differs between compounds; nearly all actives have a fitted effect of over 45% in size
How it was run: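 Endogenous HDAC class I/II activity was measured in wild-type HCT-116 cells by HDAC-Glo luminescence after 2 h compound treatment.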

[4] = qHTS assay to identify small molecule agonists of the sonic hedgehog signaling (Shh) pathway - cell viability counter screen (AID 1259366); further: nearly all actives have a fitted effect of over 50% in size; further: potency means the concentration at half of the fitted maximal effect
How it was run: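 Compounds in DMSO were pin-transferred onto 3T3 Gli1-Luc cells that had settled 4hr; plates then stood 24hr at 37C and 5% CO2. One hour before the end, CellTiter-Fluor was added and fluorescence recorded.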

[5] = qHTS assay to identify small molecule antagonists of the sonic hedgehog signaling (Shh) pathway - cell viability counter screen (AID 1259367); further: nearly all actives have a fitted effect of over 55% in size
How it was run: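 Cells: 3T3 Gli1-Luc, 2,000/well, 4 hr pre-incubation. Compounds in DMSO, then conditioned medium. Incubation 24 hr, 37C, 5% CO2. CellTiter-Fluor at 23 hr, 1 hr, fluorescence.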

[6] = qHTS assay to identify small molecule agonists of the sonic hedgehog signaling (Shh) pathway (AID 1259368; calls by dose curve;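 further: NIH/3T3-derived 3T3Gli1-Luc cells carrying a stable Gli1-driven firefly luciferase reporter; series mostly up to about 92 µM; nearly all actives have a fitted effect of over 15% in size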)
How it was run: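 Luminescent signal was taken as a measure of Gli1-controlled luciferase expression in stably transfected NIH/3T3-derived cells that had been treated for 24 hr with compounds delivered in DMSO.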

[7] = qHTS assay to identify small molecule antagonists of the sonic hedgehog signaling (Shh) pathway (AID 1259369; calls by dose curve; further: nearly all actives have a fitted effect of over 45% in size; further: potency means the concentration at half of the fitted maximal effect)
How it was run: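 Screening used 3T3Gli1-Luc cells at 2,000 per well, compounds delivered in DMSO, and conditioned medium as agonist stimulus; plates incubated 24hr at 37 C and 5% CO2 before a 30min luciferase step.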

[8] = target: Estrogen receptor beta (Homo sapiens) (UniProt Q92731); experiment: qHTS assay to identify small molecule agonists of the estrogen receptor beta (ER-beta) signaling pathway (AID 1259377; active means well fitted activation curve with a large enough effect in the signal ratio in the repeat runs, not every such curve was filed as active; the % refers to the signal ratio)
How it was run: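 qHTS in ER-beta-UAS-bla HEK293T cells: 6 hr settling, then 16 hr compound at 37C, then LiveBLAzer substrate 2 h at RT before fluorescence reading.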

[9] = target: Estrogen receptor beta (Homo sapiens) (UniProt Q92731); experiment: qHTS assay to identify small molecule antagonists of the estrogen receptor beta (ER-beta) signaling pathway (AID 1259378; active means well fitted inhibition curve with a large enough effect in the signal ratio in the repeat runs, not every such curve was filed as active; the % refers to the signal ratio; further: potency means the concentration at half of the fitted maximal effect)
How it was run: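 Antagonist mode: compounds added to beta-lactamase reporter HEK293T ER-beta-UAS cells stimulated with E2 (1nM final), 16 hr at 37C. LiveBLAzer B/G FRET substrate, 2 hours room temperature, fluorescence read-out.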

[10] = qHTS assay to identify small molecule agonists of the androgen receptor (AR) signaling pathway in the presence of an antagonist - cell viability counter screen (AID 1259379);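 further: MDA-kb2 human breast cancer cells carrying an MMTV luciferase reporter; series mostly up to about 92 µM; nearly all actives have a fitted effect of over 25% in size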
How it was run: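 In MDA-kb2 cells (human breast carcinoma, MMTV-luciferase), compounds at 15 concentrations plus 3.0uM nilutamide; 16 hr, 37C, 0% CO2; CellTiter-Fluor fluorescence read for viability.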

[11] = qHTS assay to identify small molecule agonists of the estrogen receptor beta (ER-beta) signaling pathway - cell viability counter screen (AID 1259380); further: nearly all actives have a fitted effect of over 30% in size; further: potency means the concentration at half of the fitted maximal effect
How it was run: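 Viability of ER-beta-UAS-bla HEK293T cells was determined by CellTiter-Glo luminescence following 16 hr treatment with test compounds at 37C.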

[12] = qHTS assay to identify small molecule antagonists of the estrogen receptor beta (ER-beta) signaling pathway - cell viability counter screen (AID 1259382);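 further: HEK293T cells carrying ER-beta-UAS-bla reporter stimulated with estradiol; series mostly up to about 92 µM; nearly all actives have a fitted effect of over 55% in size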
How it was run: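 Tox21 10K library tested in qHTS format on ER-beta-bla HEK293T cells stimulated with 1nM E2; 16 hr treatment at 37C. Same-well CellTiter-Glo luminescence served as the cell viability measure.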

[13] = target: Estrogen receptor (Homo sapiens) (UniProt P03372); experiment: qHTS assay to identify small molecule agonists of the estrogen receptor alpha (ER-alpha) signaling pathway in the presence of an antagonist (AID 1259383; calls by dose curve; further: top concentration of the series differs between compounds; nearly all actives have a fitted effect of over 15% in size)
How it was run: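 In VM7Luc4E2 cells, 4,000 per well, compounds at 15 concentrations were co-incubated 22hr at 37C with 10.0nM final ICI-182,780. Luminescence from the stably transfected 4×ERE-luciferase reporter was recorded 30min after ONE-Glo addition.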

[14] = qHTS assay to identify small molecule agonists or antagonists of the thyroid stimulating hormone receptor (TSHR) signaling pathway - wild type cell line counter screen (AID 1259384; calls by dose curve)
How it was run: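 Counter screen in untransfected Hek293: compounds (15-point titration, triplicate) plus phosphodiesterase inhibitor Ro20-1724 added after 18 h plating; 30 min RT. Intracellular cAMP via competitive d2/cryptate immunoassay, 1 h incubation.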

[15] = target: Thyrotropin receptor (Homo sapiens) (UniProt P16473); experiment: qHTS assay to identify small molecule antagonists of the thyroid stimulating hormone receptor (TSHR) signaling pathway (AID 1259385; calls by dose curve; further: nearly all actives have a fitted effect of over 20% in size)
How it was run: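 Antagonist mode: compound-treated TSHR-expressing HEK293 cells were stimulated with 1.5 ng/mL TSH (final) in presence of Ro20-1724 for 30 min at RT. HTRF cAMP detection after 1 h; each compound tested at 15 concentrations, triplicate.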

[16] = qHTS assay to identify small molecule agonists of the estrogen receptor alpha (ER-alpha) signaling pathway in the presence of an antagonist - cell viability counter screen (AID 1259386);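 further: series mostly up to about 92 µM; cells exposed to compounds for 22 h at 37 °C before the viability read; nearly all actives have a fitted effect of over 30% in size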
How it was run: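 Fluorescent CellTiter-Fluor viability signal from VM7Luc4E2 cells, with the reagent added during the final hour of a 22hr compound exposure at 37C in the presence of 10.0nM ICI-182,780.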

[17] = qHTS assay to identify small molecule HDAC inhibitors - cell viability counter screen (AID 1259365); further: series mostly up to about 92 µM; nearly all actives have a fitted effect of over 50% in size
How it was run: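 HCT-116 wild-type, overnight attachment; 2hr drug exposure, 37C; CellTiter-Glo luminescent ATP readout after 30min RT.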
On the % scale 0 is the no-effect control and ±100 the full control effect.

Estrogen receptor beta (Homo sapiens), sequence (Q92731 whole entry, looked up): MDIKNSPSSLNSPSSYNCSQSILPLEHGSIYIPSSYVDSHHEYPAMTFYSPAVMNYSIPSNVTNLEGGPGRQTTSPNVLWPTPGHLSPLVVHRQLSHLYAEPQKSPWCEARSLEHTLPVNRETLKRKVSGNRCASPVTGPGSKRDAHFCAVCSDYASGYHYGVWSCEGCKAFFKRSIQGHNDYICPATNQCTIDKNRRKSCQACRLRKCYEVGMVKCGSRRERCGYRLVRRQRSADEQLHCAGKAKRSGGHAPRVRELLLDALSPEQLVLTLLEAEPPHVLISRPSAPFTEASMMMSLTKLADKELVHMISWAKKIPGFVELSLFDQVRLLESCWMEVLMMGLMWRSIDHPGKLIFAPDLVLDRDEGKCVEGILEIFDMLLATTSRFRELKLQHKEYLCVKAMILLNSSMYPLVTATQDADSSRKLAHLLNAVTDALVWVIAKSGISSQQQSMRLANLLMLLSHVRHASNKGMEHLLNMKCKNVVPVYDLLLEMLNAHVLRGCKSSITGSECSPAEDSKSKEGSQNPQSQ
Estrogen receptor (Homo sapiens), sequence (P03372 whole entry, looked up): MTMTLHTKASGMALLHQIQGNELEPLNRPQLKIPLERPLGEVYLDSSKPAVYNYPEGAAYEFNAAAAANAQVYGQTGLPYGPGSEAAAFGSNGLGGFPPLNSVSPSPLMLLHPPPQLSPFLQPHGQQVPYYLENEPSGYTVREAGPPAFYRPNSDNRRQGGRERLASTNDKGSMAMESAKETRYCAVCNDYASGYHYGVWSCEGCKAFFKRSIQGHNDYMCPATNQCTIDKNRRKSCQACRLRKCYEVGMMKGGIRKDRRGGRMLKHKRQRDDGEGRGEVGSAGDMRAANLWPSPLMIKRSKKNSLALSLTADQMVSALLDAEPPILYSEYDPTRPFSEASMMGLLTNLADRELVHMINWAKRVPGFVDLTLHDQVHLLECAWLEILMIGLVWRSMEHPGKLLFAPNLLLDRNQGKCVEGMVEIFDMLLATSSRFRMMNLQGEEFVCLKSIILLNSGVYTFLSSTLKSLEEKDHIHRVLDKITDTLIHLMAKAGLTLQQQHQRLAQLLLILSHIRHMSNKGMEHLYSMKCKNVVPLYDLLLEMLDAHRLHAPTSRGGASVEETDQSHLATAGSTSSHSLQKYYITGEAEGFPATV
Thyrotropin receptor (Homo sapiens), sequence (P16473 whole entry, looked up): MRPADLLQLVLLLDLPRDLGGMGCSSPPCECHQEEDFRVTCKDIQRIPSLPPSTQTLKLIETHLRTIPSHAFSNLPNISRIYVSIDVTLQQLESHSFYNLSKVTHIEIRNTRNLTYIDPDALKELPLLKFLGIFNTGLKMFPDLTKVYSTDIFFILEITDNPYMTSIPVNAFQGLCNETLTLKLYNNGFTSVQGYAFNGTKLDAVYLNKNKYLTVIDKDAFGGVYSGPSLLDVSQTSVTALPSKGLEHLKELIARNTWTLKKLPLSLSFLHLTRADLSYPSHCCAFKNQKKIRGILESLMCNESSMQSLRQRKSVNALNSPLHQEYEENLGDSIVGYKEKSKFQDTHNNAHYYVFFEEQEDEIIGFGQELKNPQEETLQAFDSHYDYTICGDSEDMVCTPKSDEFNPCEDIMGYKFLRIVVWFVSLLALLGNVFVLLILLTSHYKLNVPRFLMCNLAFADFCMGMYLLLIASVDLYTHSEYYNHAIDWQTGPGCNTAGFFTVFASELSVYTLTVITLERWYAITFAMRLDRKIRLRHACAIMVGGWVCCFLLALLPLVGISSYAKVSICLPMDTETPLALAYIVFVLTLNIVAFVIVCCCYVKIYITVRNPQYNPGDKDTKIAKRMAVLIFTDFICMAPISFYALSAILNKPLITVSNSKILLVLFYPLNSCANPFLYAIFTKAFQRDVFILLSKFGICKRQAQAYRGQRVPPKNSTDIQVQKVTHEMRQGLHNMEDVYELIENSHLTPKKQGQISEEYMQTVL

COc1ccc(C(=O)N2CCN(CC(=O)N3CCOCC3)CC2)cc1
inactive: Potency [1] | Potency [2] | Potency [3] | Potency [4] | Potency [5] | outcome [6] | Potency [7] | Potency [8] | Potency [9] | Potency [10] | Potency [11] | Potency [12] | Potency [13] | Potency [14] | Potency [15] | Potency [16]

CO[C@@H]1[C@H](OC(=O)/C=C/C=C/C=C/C=C/C(=O)O)CC[C@]2(CO2)[C@H]1[C@@]1(C)O[C@@H]1CC=C(C)C
inactive: Potency [1] | Potency [2] | Potency [3] | Potency [4] | Potency [5] | outcome [6] | Potency [8] | Potency [9] | Potency [11] | Potency [12] | Potency [13] | Potency [14] | Potency [15] | Potency [16]

COC(C)(C)CCO
inactive: Potency [1] | Potency [3] | Potency [17] | Potency [4] | Potency [5] | outcome [6] | Potency [7] | Potency [8] | Potency [9] | Potency [10] | Potency [11] | Potency [12] | Potency [14] | Potency [15] | Potency [16]

CC(C)(O)c1ccc(CNC(=O)c2cccnc2Oc2ccc(F)cc2)cc1
inactive: Potency [1] | Potency [3] | Potency [17] | Potency [4] | Potency [5] | outcome [6] | Potency [8] | Potency [9] | Potency [10] | Potency [11] | Potency [12] | Potency [14] | Potency [15] | Potency [16]
active: Potency [7] 0.273 µM

NC(N)=NCCC[C@H](N)C(=O)O
inactive: viability change, negative = cytotoxic [1] 3.68% [at 8.39 µM] | PLD induction [2] -2.12% [at 7.66 µM] | activity change, negative = inhibition [3] 1.7% [at 8.39 µM] | viability change, negative = cytotoxic [4] -3.86% [at 8.39 µM] | viability change, negative = cytotoxic [5] 1.21% [at 8.39 µM] | activity change [6] -0.124% [at 8.39 µM] | activity change, negative = inhibition [7] 18.9% [at 8.39 µM] | activation [8] -0.985% [at 8.39 µM] | activity, negative = inhibition [9] 14.4% [at 8.39 µM] | activity change, negative = cytotoxicity [10] 2.11% [at 8.39 µM] | activity change, negative = cytotoxicity [11] 6.72% [at 8.39 µM] | activity change, negative = cytotoxicity [12] 6.28% [at 8.39 µM] | activation [13] -0.001% [at 8.39 µM] | cAMP activity change [14] -11% [at 8.39 µM, active compounds read high] | activity change, negative = inhibition [15] -0.191% [at 8.39 µM] | activity change, negative = cytotoxicity [16] 0.856% [at 8.39 µM]

CC(C)(C)Cl
inactive: Potency [1] | Potency [3] | Potency [17] | Potency [4] | Potency [5] | outcome [6] | Potency [7] | Potency [9] | Potency [10] | Potency [11] | Potency [12] | Potency [13] | Potency [14] | Potency [15] | Potency [16]

C=C(C)C(=O)OCC
inactive: Potency [1] | Potency [3] | Potency [17] | Potency [4] | Potency [5] | outcome [6] | Potency [7] | Potency [9] | Potency [10] | Potency [11] | Potency [12] | Potency [13] | Potency [14] | Potency [15] | Potency [16]

CN(C)CCN(Cc1ccc(Cl)cc1)c1ccccn1
inactive: Potency [1] | PLD induction [2] -3.78% [at 0.137 µM] | Potency [3] | Potency [17] | Potency [5] | Potency [10] | Potency [14] | Potency [15] | Potency [16]
active: Potency [11] 33.5 µM

CCc1c(C(=O)NN2CCCCC2)nn(-c2ccc(Cl)cc2Cl)c1-c1ccc(Br)cc1
active: Potency [9] 4.33 µM
inactive: Potency [1] | Potency [3] | Potency [17] | Potency [4] | Potency [5] | outcome [6] | Potency [7] | Potency [8] | Potency [10] | Potency [13] | Potency [14] | Potency [15] | Potency [16]

COc1cc(Cl)c(OC)cc1N
inactive: Potency [1] | Potency [3] | Potency [17] | Potency [4] | Potency [5] | outcome [6] | Potency [7] | Potency [8] | Potency [9] | Potency [10] | Potency [11] | Potency [12] | Potency [14] | Potency [16]

CCCCCCCCCCCC(=O)OC[C@@H](O)[C@H]1OC[C@H](OCCO)[C@H]1OCCO
inactive: Potency [1] | Potency [3] | Potency [17] | Potency [4] | Potency [5] | outcome [6] | Potency [7] | Potency [8] | Potency [10] | Potency [11] | Potency [12] | Potency [13] | Potency [14] | Potency [15] | Potency [16]

C=CC(=O)OCCOc1ccccc1
active: Potency [4] 68.5 µM | Potency [7] 61.1 µM
inactive: Potency [1] | Potency [3] | Potency [17] | Potency [5] | outcome [6] | Potency [8] | Potency [9] | Potency [10] | Potency [14] | Potency [15] | Potency [16]

CCO[Si](CCCCl)(OCC)OCC
inactive: Potency [1] | Potency [3] | Potency [17] | Potency [4] | Potency [5] | outcome [6] | Potency [7] | Potency [8] | Potency [9] | Potency [10] | Potency [11] | Potency [12] | Potency [13] | Potency [14] | Potency [15] | Potency [16]

CC[N+]1(CC)CCC(=C(c2ccccc2)c2ccccc2)C1C (stereo not given)
inactive: Potency [1] | Potency [2] | Potency [3] | Potency [17] | Potency [4] | Potency [5] | outcome [6] | Potency [11] | Potency [12] | Potency [14] | Potency [15] | Potency [16]

CC(C)C[C@H]1C(=O)N2CCC[C@H]2[C@]2(O)O[C@](NC(=O)[C@@H]3C=C4c5cccc6[nH]c(Br)c(c56)C[C@H]4N(C)C3)(C(C)C)C(=O)N12
active: Potency [7] 5.19 µM
inactive: Potency [1] | Potency [2] | Potency [3] | Potency [17] | outcome [6] | Potency [11] | Potency [12] | Potency [14] | Potency [15] | Potency [16]

CC1(c2ccccc2)OC(C(=O)O)=CC1=O (stereo not given)
inactive: Potency [1] | Potency [2] | Potency [3] | Potency [17] | Potency [4] | Potency [5] | Potency [8] | Potency [9] | Potency [10] | Potency [11] | Potency [12] | Potency [14] | Potency [15] | Potency [16]

CCC(C)c1cc(C(C)(C)C)c(O)c(C(C)(C)C)c1 (stereo not given)
inactive: Potency [1] | Potency [3] | Potency [17] | Potency [4] | Potency [5] | outcome [6] | Potency [7] | Potency [8] | Potency [9] | Potency [10] | Potency [11] | Potency [12] | Potency [14] | Potency [15] | Potency [16]
